# This is part of a sample that, as a whole, favours compounds with a hit. Of some 79,000 tested, about 15% had one in any assay. Values without a mark were called inactive. Calls of active or inactive are those of the source. Rule as the data show it: active = growth inhibition above about 70%; inactive = the rest.
# Experiments:
# [1] = NCI Yeast Anticancer Drug Screen. Data for the rad50 strain (AID 155);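 also: 0% = growth of vehicle-only cultures of the same strain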; details: S. cerevisiae rad50 strain growth inhibition, hits give high values
# Procedure, shortened: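 Inhibition values express reduced yeast growth in compound-treated cultures relative to vehicle-treated controls.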
# [2] = NCI Yeast Anticancer Drug Screen. Data for the mec2-1 strain (AID 157); details: S. cerevisiae mec2-1 strain, hits give high values
# Procedure, shortened: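 Yeast mec2-1 mutant treated with compound. Readout: growth inhibition vs vehicle controls.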
# [3] = NCI Yeast Anticancer Drug Screen. Data for the sgs1 mgt1 strain (AID 161);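 also: 0% = growth of cultures given vehicle only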; details: S. cerevisiae sgs1 mgt1 strain, hits give high values
# Procedure, shortened: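 Inhibition of yeast growth, normalised to vehicle-treated controls, is reported for a strain bearing genetic alterations in DNA damage repair.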
# [4] = NCI Yeast Anticancer Drug Screen. Data for the cln2 rad14 strain (AID 165);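 also: 0% = growth equal to vehicle treated cultures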; details: S. cerevisiae cln2 rad14 strain, hits give high values
# Procedure, shortened: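 cln2 rad14 yeast strain; compound exposure; growth inhibition read vs vehicle controls.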
# [5] = NCI Yeast Anticancer Drug Screen. Data for the bub3 strain (AID 167); details: S. cerevisiae bub3 mutant strain, hits give high values
# Procedure, shortened: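 Steps: expose the mutant yeast strain to compound; grow alongside vehicle-treated cultures; measure growth; express inhibition against the vehicle cultures.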
# [6] = NCI Yeast Anticancer Drug Screen. Data for the mlh1 rad18 strain (AID 175); details: S. cerevisiae mlh1 rad18 strain growth inhibition, hits give high values
# Procedure, shortened: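 Yeast w/ defined DNA-repair lesions; compound exposure; growth vs vehicle controls → % inhibition.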
# [7] = at 5.0 µM (retest, dose inferred, filed as 0.5)
# [8] = at 50.0 µM (retest, dose inferred, filed as 5.0)
SMILES,"growth inhibition [1, 7]","growth inhibition [1, 8]",growth inhibition ([1]; at 50.0 µM),"growth inhibition [2, 7] [%]","growth inhibition [2, 8]",growth inhibition ([2]; at 50.0 µM),"growth inhibition [3, 7] [%]","growth inhibition [3, 8]",growth inhibition ([3]; at 50.0 µM),"growth inhibition [4, 7] [%]","growth inhibition [4, 8]",growth inhibition ([4]; at 50.0 µM),"growth inhibition [5, 7] [%]","growth inhibition [5, 8]",growth inhibition ([5]; at 50.0 µM),"growth inhibition [6, 7] [%]","growth inhibition [6, 8]",growth inhibition ([6]; at 50.0 µM)
Cc1cc(=O)n(C)c2c(C)cccc12,-163%,-139%,12.9%,-47,-47%,15.9%,-60,-57%,12.4%,-56,-50%,46.3%,-73,-72%,-2.85%,-145,-107%,10.2%
CCNC(=S)N/N=C/c1ccccn1,-15%,95% (active),81.5% (active),-42,92% (active),84% (active),-29,95% (active),78.2% (active),-21,95% (active),81.2% (active),-15,95% (active),82.5% (active),-33,97% (active),76.5% (active)
CN(C)C[N+](C)(C)Cc1ccc(C[N+](C)(C)C[N+](C)(C)Cc2ccc(CCl)cc2)cc1,0%,-2%,83% (active),-36,-1%,20.4%,-2,-1%,69.5%,0,-1%,45%,-8,-1%,66.2%,-2,-1%,52.5%
CN(C)N=Nc1ccc2[nH]c(=O)[nH]c2c1,16%,18%,53%,5,9%,38.8%,16,-18%,12.6%,13,-54%,29.1%,14,-11%,74% (active),19,19%,72.5% (active)
O=C1C(=O)C2CC3(CC1N2Cc1ccccc1)OCCO3,11%,95% (active),98% (active),-28,79% (active),96.5% (active),36,93% (active),96.9% (active),5,43%,95.2% (active),-10,78% (active),86.5% (active),34,94% (active),95.5% (active)
COc1ccc2ccc(=O)oc2c1CC=C(C)C,88% (active),98% (active),46.5%,13,99% (active),37.6%,6,99% (active),72.5% (active),7,98% (active),-9.6%,14,98% (active),62%,13,98% (active),31.5%
